Measurements reported in PubChem BioAssay AID624330 (Southern Research Specialized Biocontainment Screening …, 2012).
The campaign covered roughly 340,000 compounds. About 2,100 (0.62%) were called active.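 How the source made its calls: active means first-screen hits whose inhibition reached a set limit at any dose in the follow-up dose series; inconclusive means inhibition above the set first-screen limit but never retested; inactive means the rest.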 A selection follows. Measured potencies and affinities stand elsewhere.

Target: Rac GTPase-activating protein 1 (Homo sapiens) (UniProt Q9H0H5)
Sequence (Q9H0H5 whole entry, looked up): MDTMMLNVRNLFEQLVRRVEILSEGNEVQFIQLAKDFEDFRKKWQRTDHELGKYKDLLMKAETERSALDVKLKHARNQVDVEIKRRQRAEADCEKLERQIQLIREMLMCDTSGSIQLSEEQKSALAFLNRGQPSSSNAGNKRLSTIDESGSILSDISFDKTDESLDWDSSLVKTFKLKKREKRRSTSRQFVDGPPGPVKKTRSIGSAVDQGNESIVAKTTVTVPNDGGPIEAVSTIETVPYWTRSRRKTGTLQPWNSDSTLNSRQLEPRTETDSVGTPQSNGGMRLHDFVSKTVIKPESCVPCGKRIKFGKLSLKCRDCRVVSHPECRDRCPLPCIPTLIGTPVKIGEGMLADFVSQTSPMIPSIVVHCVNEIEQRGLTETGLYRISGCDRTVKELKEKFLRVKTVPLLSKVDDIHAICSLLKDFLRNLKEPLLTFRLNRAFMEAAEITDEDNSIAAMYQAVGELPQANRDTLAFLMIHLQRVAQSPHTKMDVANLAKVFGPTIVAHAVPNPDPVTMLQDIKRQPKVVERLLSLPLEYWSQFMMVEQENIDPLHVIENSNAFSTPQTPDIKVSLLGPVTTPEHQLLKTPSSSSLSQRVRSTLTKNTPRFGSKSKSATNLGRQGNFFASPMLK
Test: blockers of MgcRacGAP-driven Rac1 GTP hydrolysis – biochemical, ADP Hunter fluorescence, primary and confirmatory, confirmation (AID 624330);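 further: fluorescence reports GDP produced by GAP-driven GTP hydrolysis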
Conditions: MgcRacGAP-stimulated Rac1 GTP hydrolysis, at 30 µM, hits give high values, GST-tagged Rac1 F28L mutant substrate

inhibition, inactive:
O=C(CN1CCC(NC(=O)Nc2ccccc2)CC1)Nc1ccccc1F 5.94%
Cc1ccc(S(=O)(=O)N(C)c2ccccc2C(=O)N2CCOCC2)cc1 6.35%
O=C(Cc1ccc(Br)cc1)NCCc1ccc(F)cc1 9.29%
COc1ccc(S(=O)(=O)NC(C)C(=O)N2CCCC2)cc1Cl (configuration not stated) 1.21%
CN(C)c1ccc(Nc2nc(-c3cccnc3)cs2)cc1 14.4%
CCOc1ccc(Nc2nc(-c3cccnc3)cs2)cc1 6.12%
COc1cccc(Nc2nc(-c3cccnc3)cs2)c1 10.7%
c1ccc(-c2csc(Nc3ccccn3)n2)cc1 13.5%
COc1ccc(-c2csc(Nc3ccccc3)n2)cc1 15.5%
Cc1cccc(Nc2nc(-c3ccc(O)cc3O)cs2)n1 -2.8%
Cc1ccnc(Nc2nc(-c3ccc(O)cc3O)cs2)c1 15.2%
Cc1ccc(-c2csc(Nc3ccccn3)n2)cc1 14%
Cc1cccc2cc(COC(=O)COc3ccccc3)c(=O)[nH]c12 12%
CCC(=O)Oc1ccc(NC(=O)CSCc2ccccc2)cc1 13.9%
COc1ccc(CCNC(=O)COC(=O)Cc2ccccc2[N+](=O)[O-])cc1 3.96%
CCOC(=O)c1ccc(S(=O)(=O)N2CC(=O)Nc3ccccc32)cc1 8.64%
COc1ccc(-c2csc(NCc3ccco3)n2)cc1 12%
Cc1nc2ncccn2c1-c1csc(Nc2ccccc2)n1 11%
c1ccc(-c2csc(Nc3cccnc3)n2)cc1 3.24%
c1coc(CNc2nc(-c3ccncc3)cs2)c1 5.25%
c1ccc(-c2csc(Nc3ncccn3)n2)cc1 0.5%
CC(=O)Nc1ccc(-c2csc(Nc3ncccn3)n2)cc1 7.36%
c1cncc(Nc2nc(-c3ccncc3)cs2)c1 6.09%
Cc1ccc(Nc2nc(-c3c(C)nc4ncccn34)cs2)cc1 11.3%
O=C(O)CN1C(=O)NC2(CCc3ccccc32)C1=O (configuration not stated) 2.93%
Cc1noc(C)c1S(=O)(=O)N1CCCC(C(=O)NCC2CCCO2)C1 (configuration not stated) 4.53%
COc1ccc(NC2CCCN(C(=O)CCCN3CCCCC3=O)C2)cc1 (configuration not stated) 29.9%
COc1ccc(NC2CCCN(C(=O)CCN3CCOCC3)C2)cc1 (configuration not stated) 12.5%
COc1ccc(NC2CCCN(C(=O)CN3CCOC3=O)C2)cc1OC (configuration not stated) 22.5%
CC(C)c1ccc(NC2CCCN(C(=O)CN3CCOC3=O)C2)cc1 (configuration not stated) 8.4%
CC(C)c1ccc(NC2CCCN(C(=O)CCN3CCCO3)C2)cc1 (configuration not stated) 2.53%
CC(C)c1ccc(NC2CCCN(C(=O)CCN3Cc4ccccc4C3=O)C2)cc1 (configuration not stated) 4.84%
CN1OC[C@@H]2CN(Cc3cc(Cl)cc(Cl)c3)[C@H](c3cccc(-c4ccc(C#N)cc4)c3)C[C@@H]21 13.8%
COc1ccc(OCc2nnc(SCC(=O)N3CCCC3)o2)cc1 5.88%
CC1CN(Cc2ccccc2Cl)CC(C)O1 (configuration not stated) 16.3%
O=C(COc1ccccc1[N+](=O)[O-])Nc1cccc(C(=O)Nc2ccccc2C(=O)O)c1 17.3%
C=CCC1NS(=O)(=O)O[C@H](CCCC)[C@@H]1O (some centres not stated) -14.4%
O=C(O)CCC(=O)OCCc1cc2ccccc2c(=O)o1 -1.63%
O=C(c1ccc(=O)n(Cc2ccc(Cl)c(Cl)c2)c1)N1CCOCC1 1.2%
CC(C)N1C(=O)CSC1c1ccc(Br)cc1 (configuration not stated) 9.21%
Cc1ccccc1/C=N/NC(=O)c1cccnc1 4.63%
O=C(N/N=C/c1cccc2ccccc12)c1cccnc1 7.15%
Cc1ccsc1/C=N/NC(=O)c1cccnc1 6.67%
COc1ccc(/C=N/NC(=O)c2cccnc2)c2ccccc12 10.9%
COc1ccccc1CNC(=O)CCNS(=O)(=O)/C=C/c1ccc(C)cc1 -0.75%
COc1cc(N)c2ncccc2c1Br 20%
COc1cc(NC(C)CCCN)c2ncccc2c1 (configuration not stated) -2.49%
COc1cc(NC(=O)c2cccnc2SC)cc(OC)c1OC 9.4%
COc1cc(N)c2ncccc2c1Cl 7.55%
Nc1ccc(Br)c2cccnc12 9.68%
COc1cc(NC(C)CCCN)c2ncccc2c1Oc1ccccc1 (configuration not stated) 1.99%
CCOC(=O)N1CCN(c2ccc(N3C(=O)CCCC3=O)cc2[N+](=O)[O-])CC1 4.36%
O=C(CCNS(=O)(=O)c1ccc2[nH]c(=O)oc2c1)Nc1ccccc1 -24.4%
COc1ccc(OC)c(C(C[N+](=O)[O-])c2c(C)cc3ccccn23)c1 (configuration not stated) 5.52%
Cc1c(N2CCCCC2)[nH]c2ccccc12 8.41%
Cc1cccc(OCC(=O)Nc2ccc(N3CCN(C(=O)c4ccco4)CC3)cc2)c1C 8.56%
COc1cc(CNc2ncc(-c3ccc(Br)cc3)n2C)cc(OC)c1OC 29.8%
Cn1c(-c2ccc(F)cc2)cnc1NCc1ccc(F)cc1 16.6%
Cn1c(-c2cccc(Br)c2)cnc1NCc1cccnc1 29.7%
Cn1c(-c2ccc(F)cc2)cnc1NCc1cccc(F)c1 9.97%
Cn1c(-c2ccc(Br)cc2)cnc1NCc1ccc(C#N)cc1 21.2%
Cn1c(-c2ccc(Br)cc2)cnc1NCc1cccnc1 18.7%
C[C@H](CO)N1C[C@H](C)[C@@H](CN(C)S(=O)(=O)c2ccc(F)cc2)Oc2c(NC(=O)Cc3ccccc3)cccc2C1=O 9.78%
CCCc1nc2ccccc2c(=O)n1NC(=O)c1c(O)c2ccccc2n(C)c1=O -1.3%
O=C1Nc2ccccc2C1=Nc1ccc(F)cc1 6.47%
Cc1ccc(N=C2C(=O)Nc3ccccc32)cc1C 1.21%
COc1cccc(NC(=O)C(c2ccccc2)N2CCNC(=O)C2)c1 (configuration not stated) -3.03%
CN(CC(=O)Nc1c(Cl)cccc1Cl)C(=O)Cc1ccc2c(c1)CCC2 4.3%
COc1ccc(/C=C/c2ccc3ccccc3[n+]2C)cc1OC -0.83%
CC[n+]1c(/C=C/c2ccc(OC(C)=O)c(OC)c2)ccc2ccccc21 27%
Cc1ccc(N/C=C/C(=O)c2cccs2)cc1 1.9%
O=C(/C=C/Nc1ccc(F)cc1)c1cccs1 8.26%
COc1ccc(C)cc1N(CC(=O)Nc1cccnc1)S(=O)(=O)c1ccc(C)cc1 3.72%
O=C(CCSc1nnc(-c2ccco2)o1)Nc1ccc(Cl)cc1 5.12%
Cc1ccc(S(=O)(=O)N2CCOCC2)cc1C(=O)NC1CCCC1 6.35%
NC(=S)N/N=C/c1ccccc1O 10.3%
COC(=O)c1cccc(/C=N/NC(N)=S)c1O 14.2%
COc1ccc(N(C(C)=O)S(=O)(=O)c2cc(OC)ccc2OC)cc1 12.7%
COc1ccc(N2CCN(c3ccc(N)cc3C#N)CC2)cc1 27.6%
COc1ccc(C(=O)N2CCN(c3ncccn3)CC2)cc1 0.88%
COc1cccc(N2CCN(c3ncccn3)CC2)c1 5.71%
COc1ccnc(N2CCN(c3ccccc3)CC2)c1C#N 8.98%
COc1ccc(C(=O)NCC(=O)OCc2ccc(Br)cc2)cc1 11.1%
CC(c1nccs1)N(C)C(=O)CCc1nnc(Cc2c[nH]c3ccccc23)o1 (configuration not stated) 11.5%
O=C1/C(=C/c2ccc(O)cc2)SC(=S)N1CC1CCCO1 (configuration not stated) 31.1%
COC(=O)C1=C(C)N(CC2CCCO2)C(=O)C1 (configuration not stated) 4.38%
O=C(N/N=C/c1ccc(-c2ccccc2C(=O)O)o1)c1cccs1 11.8%
COc1ccc(-c2noc(-c3ccccc3C(=O)NCc3ccco3)n2)cc1 8.25%
CCCNC(=O)CN1CCN(c2cc3ccccc3c(Cl)n2)CC1 4.31%
CC(=O)Nc1ccc(Oc2nc(C(F)(F)F)nc3ccccc23)cc1 11.9%
Cc1cccc(Oc2nc(-c3ccccn3)nc3ccccc23)c1 11.2%
CC(C)(C)S(=O)(=O)N1C[C@@H]2CC/C=C\C/C(c3ccccc3)=C\2[C@H]1CCO 6.06%
C=C1CCN([C@@H](CC(C)C)C(=O)NCc2ccc(OC)cc2)S(=O)(=O)c2ccccc21 13.2%
COc1ccc2ccccc2c1C1NC(=O)NC(C)=C1[N+](=O)[O-] (configuration not stated) 1.63%
CC[n+]1c(/C=C/C=C/N(C(C)=O)c2ccccc2)sc2ccccc21 23.1%
CN(CCCS(=O)(=O)[O-])c1ccc(/C=C/c2ccc3ccccc3[n+]2C)cc1 9.16%
C[n+]1c(/C=C/c2ccc3c(c2)OCO3)ccc2ccccc21 -4.73%
CN(C)c1ccc(/C=C/c2nc3ccccc3s2)cc1 13.3%
CCN(CC)c1ccc(/C=C/c2ccc3ccc(OC)cc3[n+]2CC)cc1 12.8%
CC[n+]1c(/C=C/c2ccc(OC)c(OC)c2)ccc2ccccc21 11.3%
COc1ccccc1N1CCN(C(=O)C(=O)c2cn(CC(=O)N3CCCCCC3)c3ccccc23)CC1 4.2%
Cc1ccc2oc(=O)c3cnn(CC(=O)N(CCCN4CCOCC4)Cc4ccco4)c3c2c1 5.12%
